Hit rate of the full screen: of about 2,000 compounds, about 20 (1%) were called active. The rule behind the calls is not given here. For the sample, actives were picked, then their nearest neighbours and some compounds at random.
Molecular target: Cystic fibrosis transmembrane conductance regulator (Homo sapiens) (UniProt P13569)
Test: F508del-CFTR plasma membrane relocalization enhancers – imaging, HeLa, high-content microscopy, immunofluorescence, primary screen (AID 1224864);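 note: HeLa cells stably expressing F508del-CFTR stained with 3G11 antibody against NBD1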;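 for plasma membrane CFTR intensity: mean immunofluorescence in a thin cell-margin band taken as plasma membrane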
Conditions: PM immunofluorescence imaging, 24 h, at 10 µM, stronger effect = higher value; total CFTR intensity: measured here: total cellular F508del-CFTR signal unless noted

Cystic fibrosis transmembrane conductance regulator (Homo sapiens), sequence (P13569 whole entry, looked up, stated change not applied): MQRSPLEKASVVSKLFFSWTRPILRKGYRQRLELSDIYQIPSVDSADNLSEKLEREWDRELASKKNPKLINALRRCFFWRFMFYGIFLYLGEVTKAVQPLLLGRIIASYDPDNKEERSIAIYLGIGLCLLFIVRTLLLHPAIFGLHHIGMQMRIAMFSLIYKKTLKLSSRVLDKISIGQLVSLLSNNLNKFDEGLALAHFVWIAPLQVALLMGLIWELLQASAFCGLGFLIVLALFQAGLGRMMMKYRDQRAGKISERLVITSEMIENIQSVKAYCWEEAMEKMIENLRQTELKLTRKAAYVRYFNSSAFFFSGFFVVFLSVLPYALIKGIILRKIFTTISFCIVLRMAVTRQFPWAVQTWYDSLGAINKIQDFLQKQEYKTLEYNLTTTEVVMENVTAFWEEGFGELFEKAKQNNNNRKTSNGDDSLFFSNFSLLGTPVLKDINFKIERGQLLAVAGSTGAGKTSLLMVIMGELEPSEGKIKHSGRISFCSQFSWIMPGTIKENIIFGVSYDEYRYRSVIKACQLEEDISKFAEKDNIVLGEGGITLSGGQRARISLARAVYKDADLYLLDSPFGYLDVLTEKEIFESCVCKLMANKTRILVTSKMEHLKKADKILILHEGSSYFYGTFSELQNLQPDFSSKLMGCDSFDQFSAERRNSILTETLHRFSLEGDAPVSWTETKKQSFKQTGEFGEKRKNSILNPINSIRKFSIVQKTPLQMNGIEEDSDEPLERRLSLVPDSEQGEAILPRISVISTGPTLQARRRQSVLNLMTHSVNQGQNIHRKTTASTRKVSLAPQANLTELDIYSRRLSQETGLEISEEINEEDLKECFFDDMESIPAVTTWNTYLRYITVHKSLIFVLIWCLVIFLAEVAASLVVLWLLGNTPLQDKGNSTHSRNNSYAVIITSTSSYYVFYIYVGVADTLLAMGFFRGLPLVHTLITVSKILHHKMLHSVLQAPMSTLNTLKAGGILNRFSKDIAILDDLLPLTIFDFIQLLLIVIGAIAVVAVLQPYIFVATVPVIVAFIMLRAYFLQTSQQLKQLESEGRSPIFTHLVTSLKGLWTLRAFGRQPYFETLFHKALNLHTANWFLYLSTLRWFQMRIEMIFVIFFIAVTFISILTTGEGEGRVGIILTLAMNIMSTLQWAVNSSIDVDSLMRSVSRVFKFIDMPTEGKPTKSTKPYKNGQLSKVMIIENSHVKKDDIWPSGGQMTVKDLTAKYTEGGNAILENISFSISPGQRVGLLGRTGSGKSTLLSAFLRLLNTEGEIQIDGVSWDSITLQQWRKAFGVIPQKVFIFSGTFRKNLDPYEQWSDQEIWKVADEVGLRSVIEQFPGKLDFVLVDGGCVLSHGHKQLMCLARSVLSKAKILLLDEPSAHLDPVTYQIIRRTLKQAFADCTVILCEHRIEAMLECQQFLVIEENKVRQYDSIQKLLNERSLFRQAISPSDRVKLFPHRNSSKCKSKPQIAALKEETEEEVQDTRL

Structure (SMILES) | plasma membrane CFTR intensity | total CFTR intensity
C[C@@]1(CO)[C@H](O)CC[C@@]2(C)[C@H]1CC[C@H]1C[C@@H]3C[C@@]12CC[C@]3(O)CO | 75% (inactive) | 83%
Clc1ccc(C2NCCc3nc[nH]c32)cc1 (stereo not given) | 79% [relative to vehicle wells set at 100] (inactive) | 78% [measured here: total cellular F508del-CFTR signal, relative to vehicle wells set at 100]
CC12CC[C@H]3[C@@H](CCC4(O)C[C@H](O)CCC34/C=N/NC(=O)Cc3ccccc3)C1(O)CCC2C1=CC(=O)OC1 (stereo not given in full) | 87% [relative to vehicle wells set at 100] (inactive) | 88% [measured here: total cellular F508del-CFTR signal, relative to vehicle wells set at 100]
CC(C)C[C@H]1C(=O)N2CCCC2[C@]2(O)O[C@](NC(=O)[C@@H]3C=C4c5cccc6[nH]cc(c56)CC4N(C)C3)(C(C)C)C(=O)N12 (stereo not given in full) | 123% [relative to vehicle wells set at 100] (active) | 142% [measured here: total cellular F508del-CFTR signal, relative to vehicle wells set at 100]
CC(C)C(=O)Nc1ccc(S(=O)(=O)N2CC3CC(C2)c2cccc(=O)n2C3)cc1 (stereo not given) | 92% (inactive) | 96%
CC(C)[C@H]1C(=O)N2CCC[C@H]2[C@]2(O)O[C@](NC(=O)[C@@H]3C=C4c5cccc6[nH]cc(c56)C[C@H]4N(C)C3)(C(C)C)C(=O)N12 | 106% [relative to vehicle wells set at 100] (active) | 139% [measured here: total cellular F508del-CFTR signal, relative to vehicle wells set at 100]
CC(C)[C@@]1(NC(=O)[C@@H]2C[C@@H]3c4cccc5[nH]cc(c45)C[C@H]3N(C)C2)O[C@@]2(O)[C@@H]3CCCN3C(=O)[C@H](Cc3ccccc3)N2C1=O | 50% (inactive) | 49%
CN1CCN(CCCN2c3ccccc3Sc3ccc(Cl)cc32)CC1 | 57% (inactive) | 48%
COP(=O)(OC)C(O)C(Cl)(Cl)Cl (stereo not given) | 96% (inactive) | 100%
CC[C@@H](CO)NC(=O)[C@@H]1C=C2c3cccc4c3c(cn4C)C[C@H]2N(C)C1 | 78% (inactive) | 76%

Source: PubChem BioAssay AID1224864 (Chung Lab, Department of Pediatrics, Emory University, 2016)
